Bioassay records (PubChem)
Cav3 T inh: Cav3.2 calcium influx blockers – cell-based, Fluo-4 calcium fluorescence, FDSS, MLSMR library, primary screen. Voltage-dependent T-type calcium channel subunit alpha-1H (Homo sapiens), O95180. Cav3.2-expressing cells; hits give low values. B-score at 10 µM. 4% of 100,000 active. AID 449739, 2010;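 active = single-dose well whose peak fluorescence ratio is a statistical outlier from its plate by either plate-standardised score or position-corrected B-score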
Target sequence (O95180 whole entry, looked up): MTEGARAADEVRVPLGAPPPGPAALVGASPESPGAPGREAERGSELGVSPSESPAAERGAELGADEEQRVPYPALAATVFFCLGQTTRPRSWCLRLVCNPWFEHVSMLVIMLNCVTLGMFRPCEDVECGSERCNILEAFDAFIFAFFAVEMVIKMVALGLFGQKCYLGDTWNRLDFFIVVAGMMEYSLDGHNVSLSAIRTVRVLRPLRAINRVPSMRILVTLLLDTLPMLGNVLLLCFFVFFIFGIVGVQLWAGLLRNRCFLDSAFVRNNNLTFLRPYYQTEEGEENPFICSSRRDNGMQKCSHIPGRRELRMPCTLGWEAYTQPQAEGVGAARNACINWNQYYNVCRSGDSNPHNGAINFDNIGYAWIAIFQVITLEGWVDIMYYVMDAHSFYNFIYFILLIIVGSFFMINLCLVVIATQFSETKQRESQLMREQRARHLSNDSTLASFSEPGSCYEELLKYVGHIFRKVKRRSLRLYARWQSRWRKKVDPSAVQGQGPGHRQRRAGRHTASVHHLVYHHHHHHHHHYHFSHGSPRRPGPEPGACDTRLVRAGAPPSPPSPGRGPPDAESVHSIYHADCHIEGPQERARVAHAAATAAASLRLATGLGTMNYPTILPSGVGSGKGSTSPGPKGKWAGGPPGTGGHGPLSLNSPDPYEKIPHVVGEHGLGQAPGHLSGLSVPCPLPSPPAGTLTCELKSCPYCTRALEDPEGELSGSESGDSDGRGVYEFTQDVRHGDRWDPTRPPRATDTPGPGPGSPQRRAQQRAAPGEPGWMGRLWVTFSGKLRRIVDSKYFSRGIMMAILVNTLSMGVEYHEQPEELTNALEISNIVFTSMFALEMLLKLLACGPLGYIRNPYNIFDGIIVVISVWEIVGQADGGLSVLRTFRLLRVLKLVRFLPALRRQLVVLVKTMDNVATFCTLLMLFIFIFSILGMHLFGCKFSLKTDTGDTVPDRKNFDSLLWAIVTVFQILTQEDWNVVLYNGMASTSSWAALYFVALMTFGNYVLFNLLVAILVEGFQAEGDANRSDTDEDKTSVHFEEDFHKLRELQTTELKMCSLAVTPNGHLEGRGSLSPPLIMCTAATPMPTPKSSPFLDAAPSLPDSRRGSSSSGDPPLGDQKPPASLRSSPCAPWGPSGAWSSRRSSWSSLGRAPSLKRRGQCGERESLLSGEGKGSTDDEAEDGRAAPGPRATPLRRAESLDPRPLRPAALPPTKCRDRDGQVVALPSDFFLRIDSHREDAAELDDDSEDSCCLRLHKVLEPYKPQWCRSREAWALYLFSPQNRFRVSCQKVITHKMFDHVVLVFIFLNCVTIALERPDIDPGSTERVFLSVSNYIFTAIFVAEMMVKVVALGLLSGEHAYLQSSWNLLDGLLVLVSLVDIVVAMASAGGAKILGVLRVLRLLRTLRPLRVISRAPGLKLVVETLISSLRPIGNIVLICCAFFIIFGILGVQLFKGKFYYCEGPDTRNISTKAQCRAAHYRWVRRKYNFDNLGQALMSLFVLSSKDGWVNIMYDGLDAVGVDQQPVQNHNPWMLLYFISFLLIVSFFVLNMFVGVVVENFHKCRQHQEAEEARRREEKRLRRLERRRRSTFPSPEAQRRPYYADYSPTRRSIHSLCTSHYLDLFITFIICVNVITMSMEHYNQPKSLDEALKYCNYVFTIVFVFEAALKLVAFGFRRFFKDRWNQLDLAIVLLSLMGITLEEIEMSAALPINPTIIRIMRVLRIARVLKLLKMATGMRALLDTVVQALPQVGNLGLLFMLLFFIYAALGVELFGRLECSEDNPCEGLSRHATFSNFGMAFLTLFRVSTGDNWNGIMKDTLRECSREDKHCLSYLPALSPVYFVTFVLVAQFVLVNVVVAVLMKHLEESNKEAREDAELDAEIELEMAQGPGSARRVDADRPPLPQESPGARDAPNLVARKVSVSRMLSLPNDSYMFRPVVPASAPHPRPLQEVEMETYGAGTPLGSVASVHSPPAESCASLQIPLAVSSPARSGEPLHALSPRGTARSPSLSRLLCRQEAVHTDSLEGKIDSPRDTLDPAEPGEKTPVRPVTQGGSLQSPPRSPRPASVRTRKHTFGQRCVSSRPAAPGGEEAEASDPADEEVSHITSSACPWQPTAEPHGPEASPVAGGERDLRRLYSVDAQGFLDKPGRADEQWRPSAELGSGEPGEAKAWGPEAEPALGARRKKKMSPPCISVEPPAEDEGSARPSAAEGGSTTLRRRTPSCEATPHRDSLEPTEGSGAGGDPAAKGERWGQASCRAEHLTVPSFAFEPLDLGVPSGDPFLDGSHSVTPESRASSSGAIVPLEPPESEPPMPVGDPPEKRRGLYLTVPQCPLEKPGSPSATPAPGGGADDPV
PostGolgi yeast: phenotypic screen on post-Golgi transport, primary screen; inhibition, % at 10 µM; AID 739, 2007; post-Golgi transport phenotypic cell assay; 0.9% of 98,000 active;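 note: yeast cells grown in 1536-well plates; yeast grown about 18 h at 30C before absorbance read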
D1 mod: D1 CRE-luciferase signal change, two-sided – cell-based, HEK293 D1, dopamine EC30, D1 allosteric modulator project, primary screen. D(1A) dopamine receptor (Homo sapiens), P21728. dopamine EC30 potentiation; actives deviate in either direction. B-score at 10 µM. 5.9% of 58,000 active. AID 641, 2007;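 active = luminescence count or its row- and column-corrected plate score outside the 99.7% band of the plate's sample wells, on either side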
PLAP act: PLAP enzyme activators, biochemical, luminescence, HTS. 1.2% of 96,000 active. purified PLAP enzyme, luminescent substrate read-out; hits give high values. activation fold at 20 µM. Alkaline phosphatase, placental type (Homo sapiens), P05187. AID 696, 2007; in the data active = activation fold above about 2
DAT uptake mod: changed hDAT dopamine uptake under cocaine IC80, either direction, primary screen, cocaine antagonist project, cell-based, LLC-PK1 hDAT, [14C]-dopamine uptake, MLSMR | Sodium-dependent dopamine transporter (Homo sapiens), Q01959 | LLC-PK1 hDAT cells, [14C]-dopamine uptake with cocaine IC80; actives deviate in either direction | B-score at 10 µM | 1.3% of 110,000 active;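 active = Z score or B-score, a plate-position-corrected score, falls beyond the plate's 99.7% confidence bounds, in either direction; inactive = both scores lie inside the 99.7% bounds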
PostGolgi ctrl: growth inhibition of yeast control strain, primary screen, counter-screen for post-Golgi transport modulator project | AID 738, 2007 | inhibition, % at 10 µM | efflux-deficient yeast background strain, growth absorbance A615, 16 h | 5% of 98,000 active
Numbers stand for hits. Rows were chosen to be rich in hits. Some 12% of all compounds tested hit in one or more screens of this group. Cut-off read from the data, not from the text of the source, unless noted: active = inhibition above about 30%; inactive = the rest.

What do the screens show for `[C-]#[N+][C@H](O[C@@H]1O[C@H](CO)[C@@H](O)[C@H](O)[C@H]1O)c1ccccc1`?
Cav3 T inh: -5.73; DAT uptake mod: inactive

Results for CCOc1ccc(C2/C(=C(/O)c3ccc(F)cc3)C(=O)C(=O)N2CCCN(C)C)cc1 (stereo not drawn) ?
Cav3 T inh: inactive; PostGolgi yeast: inactive; PLAP act: inactive; DAT uptake mod: inactive; PostGolgi ctrl: 44

Results for CN(C)/C=N/c1c(C#N)cnn1-c1ncnc2sc(-c3ccccc3)cc12 ?
Cav3 T inh: inactive; PostGolgi yeast: inactive; D1 mod: inactive; PLAP act: inactive; DAT uptake mod: 3.2; PostGolgi ctrl: inactive

Results for C[C@@H]1CC[C@]2(O[C@H](CCO)C[C@H](O)[C@H]2O)O1 ?
Cav3 T inh: inactive; DAT uptake mod: inactive

What do the screens show for `COc1ccc(CNc2nc(-c3cccnc3)nn2C(=O)c2cccs2)cc1`?
PostGolgi yeast: inactive; D1 mod: inactive; PostGolgi ctrl: 40

How did CCOC(=O)N1CCC(Nc2c(N3CCN(c4cccc(C(F)(F)F)c4)CC3)c(=O)c2=O)CC1 do in these assays?
Cav3 T inh: inactive; PostGolgi yeast: inactive; D1 mod: inactive; PLAP act: inactive; DAT uptake mod: inactive; PostGolgi ctrl: inactive

What do the screens show for `Cn1c(C(=O)NCCN2CCN(Cc3ccccc3)CC2)cc2c(=O)n(C)c3ccccc3c21`?
Cav3 T inh: inactive; D1 mod: inactive; DAT uptake mod: 3.2

Results for O=C(NCCc1ccccc1)c1cc2sccc2n1Cc1ccccc1 ?
Cav3 T inh: inactive; PostGolgi yeast: inactive; PLAP act: inactive; DAT uptake mod: inactive; PostGolgi ctrl: inactive

How did Cc1ccc(NS(=O)(=O)c2cc(C(=O)NCCSc3ccc(C)cc3)ccc2C)cc1 do in these assays?
Cav3 T inh: -4.4; PostGolgi yeast: inactive; PLAP act: inactive; DAT uptake mod: inactive; PostGolgi ctrl: 36

Results for CCOc1nc(Nc2ccc(-c3nc4ccccc4o3)cc2)nc(N2CCOCC2)n1 ?
D1 mod: inactive

What do the screens show for `CCSCc1nnc(SCC(=O)c2ccc(OC)cc2)n1C`?
Cav3 T inh: inactive; PostGolgi yeast: inactive; D1 mod: inactive; PLAP act: inactive; DAT uptake mod: inactive; PostGolgi ctrl: inactive

Results for CC(=O)Nc1nnc(SCC(=O)NCCOc2ccccc2)s1 ?
Cav3 T inh: inactive; PostGolgi yeast: inactive; D1 mod: inactive; PLAP act: inactive; DAT uptake mod: -8.01; PostGolgi ctrl: 51.4

Results for O=c1[nH]c(NCCCO)nc2c1C1(CCCC1)Cc1ccccc1-2 ?
Cav3 T inh: -4.1; PostGolgi yeast: inactive; D1 mod: inactive; PLAP act: inactive; DAT uptake mod: inactive; PostGolgi ctrl: inactive

Results for COC(=O)CC1Oc2ccccc2N(Cc2ccccc2)C1=O (stereo not drawn) ?
Cav3 T inh: inactive; PostGolgi yeast: inactive; D1 mod: inactive; PLAP act: inactive; DAT uptake mod: inactive; PostGolgi ctrl: inactive

What do the screens show for `CCCCNC(=O)CSc1nnc(-c2c[nH]c3ccccc23)n1CC1CCCO1` (stereo not drawn)?
Cav3 T inh: inactive; PostGolgi yeast: inactive; PLAP act: inactive; DAT uptake mod: inactive; PostGolgi ctrl: inactive

Results for C=CCc1ccc(OCCOc2cccc3ccc(C)nc23)c(OC)c1 ?
Cav3 T inh: inactive; PostGolgi yeast: inactive; PLAP act: inactive; DAT uptake mod: inactive; PostGolgi ctrl: inactive

Results for CCNC(=O)CCn1nc(-c2ccc(Cl)cc2)c2ccccc2c1=O ?
Cav3 T inh: inactive; PostGolgi yeast: inactive; PLAP act: inactive; DAT uptake mod: inactive; PostGolgi ctrl: inactive
